Experiment [1] is described as follows: inhibitors of TNFa-induced NFkB p65 translocation, primary screen, imaging, HUVEC, MLSMR starter and 10KST1 sets (AID 438).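 Further: compound added about 3h40 before a 20 min TNFalpha stimulation.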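 On inhibition: signal is the nuclear over cytoplasmic p65 intensity ratio per well.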 The following applies: HUVEC TNFa-induced p65 nuclear translocation; cell count: measured here: nuclei count (cytotoxicity indicator), at 2.08 µM; inhibition: at 2 µM, stronger effect = higher value, 0% TNFa-plus-vehicle, 100% no-TNFa wells.
The nature of experiment [2]: inhibitors of mutant huntingtin aggregation, primary screen, imaging, exon1htt(103Q)mCFP cells, high-content imaging (AID 483;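 active means visual image review flags a hit and inhibition of aggregation exceeds 20%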;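 further: compound exposure lasted 3 days before fixation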;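 on nuclei count: percent of the per-plate median nuclei count of sample wells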). The note with it: exon1htt(103Q)mCFP cell line, aggregate imaging, at 2 µM; inhibition of aggregation: stronger effect = higher value; nuclei count: measured here: cell count, toxicity.
Experiment [3] can be described thus: inhibitors of E-selectin induction by TNFa, primary screen, imaging, HUVEC, immunofluorescence, MLSMR starter and 10KST1 sets (AID 487;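 active means visually confirmed hit in the image check and inhibition above 20%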;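 on inhibition: signal is fraction of cell area covered by stained E-selectin grains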;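 on nuclei count: 100% = median nuclei count of all wells on the same plate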). The note with it: HUVEC TNFalpha-induced E-selectin immunofluorescence imaging, at 2 µM; inhibition: stronger effect = higher value; nuclei count: measured here: cell number, toxicity.
Experiment [4] has as its target Voltage-gated potassium channel subunit beta-2 (Rattus norvegicus) (UniProt P62483). In words: KvBeta enzyme negative modulators, primary screen, biochemical, NADPH fluorescence (AID 622;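 active means fluorescence slope higher than the sample average by over 3 SD, cut at about -0.22 in these data, passing the limit was not always enough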;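 further: slope of raw intensity against log time taken from 70 to 1610 s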). The following applies: recombinant KvBeta, 4-cyanobenzaldehyde reduction, at 10 µM, stronger effect = higher value.
Experiment [5] has the same target. In words: KvBeta positive modulators, primary screen, biochemical, NADPH fluorescence (AID 623;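 active means NADPH fluorescence slope more negative than the mean of all samples by about 3 SD, 99.7% confidence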;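 further: fluorescence intensity change per second fitted from 20 to 320 s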). The note with it: Recombinant KvBeta, NADPH fluorescence decrease slope, 10 min; at 10 µM; stronger effect = lower value.
Experiment [6] deals with Alpha-2C adrenergic receptor (Homo sapiens) (UniProt P18825). In words: modulators of alpha2C/GIRK thallium flux, primary screen, cell-based, HEK293 alpha2C/GIRK1/2 (AID 624;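 active means fluorescence slope after compound addition differing from the mean of all screened samples at 99.7% confidence, in either direction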;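 further: slope of fluorescence ratio to pre-addition baseline per second over 15 to 24 s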). The note with it: thallium flux BTC fluorescence, at 10 µM, actives lie on both sides.
A short description of experiment [7]: inhibitors of Sendai virus-induced IRF3 signaling, primary screen, TLR/RLR signaling modifier project, cell-based, Sendai virus stimulus, luciferase, 10K MLSCN set (AID 602276;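 active means inhibition at or above 50% at 10 µM; inactive means inhibition below 50%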;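 further: firefly luciferase from ISG56 promoter only with Renilla not read in this screen; 0% = Sendai virus plus DMSO and 100% = medium plus DMSO without virus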). The following applies: HEK293 RL24 IRF3 luciferase reporter, at 10 µM, stronger effect = higher value.
Experiment [8] is described as follows: inhibitors of poly I:C-induced TLR3 signaling, primary screen, cell-based, poly I:C stimulus, luciferase, 10K MLSCN set (AID 602277;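 active means inhibition of the reporter signal at or above 50%; inactive means inhibition below 50%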). The following applies: HEK293-TLR3 RL24 IRF3 luciferase reporter, at 10 µM, stronger effect = higher value. For orientation: A reporter such as luciferase makes a cellular process visible.

Activity calls are given as the source filed them.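 How the source made its calls, unless noted: active means inhibition above 20% together with a positive visual image hit; inconclusive means visual image hit but inhibition not above 20%; inactive means no visual image hit.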

Voltage-gated potassium channel subunit beta-2 (Rattus norvegicus), sequence (P62483 whole entry, looked up): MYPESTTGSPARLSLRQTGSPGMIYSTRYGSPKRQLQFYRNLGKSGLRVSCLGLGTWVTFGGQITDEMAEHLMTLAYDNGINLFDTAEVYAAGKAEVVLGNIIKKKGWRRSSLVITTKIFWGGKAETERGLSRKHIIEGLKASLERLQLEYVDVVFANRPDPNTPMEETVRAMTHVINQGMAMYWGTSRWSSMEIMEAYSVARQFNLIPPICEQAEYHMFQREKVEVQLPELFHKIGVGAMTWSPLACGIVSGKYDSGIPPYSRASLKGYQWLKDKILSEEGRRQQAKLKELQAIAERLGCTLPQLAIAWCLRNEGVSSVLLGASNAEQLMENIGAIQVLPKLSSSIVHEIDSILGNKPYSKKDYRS
Alpha-2C adrenergic receptor (Homo sapiens), sequence (P18825 whole entry, looked up): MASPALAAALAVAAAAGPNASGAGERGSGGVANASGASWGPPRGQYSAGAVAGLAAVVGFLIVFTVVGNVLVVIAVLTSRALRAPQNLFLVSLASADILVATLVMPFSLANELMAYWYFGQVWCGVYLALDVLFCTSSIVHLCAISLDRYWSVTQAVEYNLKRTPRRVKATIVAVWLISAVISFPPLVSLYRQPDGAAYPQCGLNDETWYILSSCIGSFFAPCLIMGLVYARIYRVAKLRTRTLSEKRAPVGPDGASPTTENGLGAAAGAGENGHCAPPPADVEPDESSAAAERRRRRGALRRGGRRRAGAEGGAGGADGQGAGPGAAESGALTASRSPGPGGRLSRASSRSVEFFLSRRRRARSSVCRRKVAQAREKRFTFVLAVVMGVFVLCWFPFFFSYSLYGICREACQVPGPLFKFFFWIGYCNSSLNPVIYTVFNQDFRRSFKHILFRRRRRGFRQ

As usually defined, the inhibition is the relative decrease from the control value, in per cent. Regarding `COCCn1c(=O)[nH]c2cc(C(=O)N3CCN(Cc4ccc5c(c4)OCO5)CC3)ccc2c1=O`, in experiment [1], the cell count stood at 742. For the same compound, the inhibition in experiment [1] is -1.6% (inactive); in experiment [3], -20.8% (inactive); in experiment [7], 2.81% (inactive); in experiment [8], -1.78% (inactive). In experiment [2], the inhibition of aggregation was -2% (inactive). For the same compound, the nuclei count in experiment [2] came out at 122%; in experiment [3], 115%. In experiment [4], the fluorescence slope is -0.643 (inactive). Besides, the NADPH fluorescence slope in experiment [5] was -1.6e-05 (inactive). Further, in experiment [6], the slope is 0.00392 (inactive).
`CCCN1C(=O)c2cc(C(=O)O)ccc2C1O` (stereo not drawn): the cell count in experiment [1] stood at 817. Moreover, the inhibition in experiment [1] was 8.1% (inactive); in experiment [3], -95.2% (inactive); in experiment [7], 4.49% (inactive); in experiment [8] it was 13.6% (inactive). In experiment [2], the inhibition of aggregation is 21.4% (inactive). Besides, the nuclei count turned out to be 103% in experiment [2] and 118% in experiment [3]. Also, the fluorescence slope in experiment [4] was -0.514 (inactive). Moreover, the NADPH fluorescence slope in experiment [5] is -2.2e-05 (inactive). Also, the slope in experiment [6] is 0.00732 (inactive).
Take `O=C1c2ccccc2C(=O)N1CCCn1nnc(-c2ccc(N3CCOCC3)cc2)n1`: the cell count in experiment [1] turned out to be 319. For the same compound, the inhibition in experiment [1] is -8.2% (inactive); in experiment [3] it was -80.5% (inactive); in experiment [7], 15.2% (inactive); in experiment [8] it was 21.3% (inactive). The inhibition of aggregation in experiment [2] was 28% (inactive). In addition, the nuclei count in experiment [2] is 111%; in experiment [3] it was 109%. For the same compound, the fluorescence slope in experiment [4] is -0.619 (inactive). Moreover, the NADPH fluorescence slope in experiment [5] is -1.3e-05 (inactive). In experiment [6], the slope is 0.00347 (inactive).
On to `CCCCn1c(SCC(=O)OCC)nc2c1c(=O)[nH]c(=O)n2C`, for which the cell count in experiment [1] is 611. For the same compound, the inhibition is -0.3% (inactive) in experiment [1], 7.7% (inactive) in experiment [3], 13.7% (inactive) in experiment [7] and 21.6% (inactive) in experiment [8]. The inhibition of aggregation in experiment [2] was 5.2% (inactive). For the same compound, the nuclei count in experiment [2] came out at 97.5%; in experiment [3], 84.3%. Besides, the fluorescence slope in experiment [4] is -0.499 (inactive). Moreover, the NADPH fluorescence slope in experiment [5] was -2.6e-05 (inactive). For the same compound, in experiment [6], the slope was 0.00682 (inactive).
As to `COc1ccc(N(C)C(=O)CCS(=O)(=O)c2cccc3nonc23)cc1`, the cell count in experiment [1] was 704. In addition, the inhibition in experiment [1] is -12.2% (inactive); in experiment [3] it was -32.3% (inactive); in experiment [7] it was -4.78% (inactive); in experiment [8], -38.6% (inactive). Further, in experiment [2], the inhibition of aggregation is 0.8% (inactive). Further, the nuclei count stood at 108% in experiment [2] and 118% in experiment [3]. For the same compound, in experiment [4], the fluorescence slope was -0.488 (inactive). Also, the NADPH fluorescence slope in experiment [5] is 1.2e-05 (inactive). In addition, the slope in experiment [6] was 0.00576 (inactive).
Regarding `COc1ccccc1NS(=O)(=O)c1ccc(OC)c(OC)c1`, in experiment [1], the cell count came to 401. Further, the inhibition in experiment [1] was 5.5% (inactive); in experiment [3], 30.1% (inactive); in experiment [7] it was 1.27% (inactive); in experiment [8] it was 24.3% (inactive). Further, the inhibition of aggregation in experiment [2] was 0.8% (inactive). For the same compound, the figures for the nuclei count in experiment [2] and in experiment [3] were 101% and 96%, respectively. In experiment [4], the fluorescence slope is -0.484 (inactive). For the same compound, the NADPH fluorescence slope in experiment [5] is -4.4e-05 (inactive). Moreover, the slope in experiment [6] was 0.00597 (inactive).
Take `Cc1cccc(C(=O)N(C)c2nnc(-c3ccncc3)s2)c1`: the cell count in experiment [1] amounted to 346. The inhibition in experiment [1] is -10.7% (inactive); in experiment [3], 34.2% (inactive); in experiment [7], -6.14% (inactive); in experiment [8], -18% (inactive). In addition, the inhibition of aggregation in experiment [2] is 6.1% (inactive). The nuclei count came out at 74.3% in experiment [2] and 102% in experiment [3]. Further, the fluorescence slope in experiment [4] is -0.546 (inactive). For the same compound, the NADPH fluorescence slope in experiment [5] is 9.6e-06 (inactive). Moreover, the slope in experiment [6] was 0.0064 (inactive).
With `CC(C)(C)NC(=O)CN(C(=O)C1CSC(=O)C1)c1ccc2c(c1)OCCO2` (stereo not drawn), the cell count in experiment [1] was 612. The inhibition in experiment [1] was 2.9% (inactive); in experiment [3], 7.1% (inactive); in experiment [7], -11.9% (inactive); in experiment [8], -7.89% (inactive). Further, in experiment [2], the inhibition of aggregation is 7.5% (inactive). Besides, the values for the nuclei count in experiment [2] and in experiment [3] were 95.8% and 108%, respectively. Moreover, in experiment [4], the fluorescence slope is -0.362 (inactive). Also, the NADPH fluorescence slope in experiment [5] was -6.7e-05 (inactive). The slope in experiment [6] was 0.00456 (inactive).
Consider `Cc1cc2ccccc2n1CCNC(=O)C1CC1`, for which, in experiment [1], the cell count was 709. Also, the inhibition in experiment [1] was -6.9% (inactive); in experiment [3] it was -35% (inactive); in experiment [7], 11.4% (inactive); in experiment [8] it was 33.2% (inactive). In addition, the inhibition of aggregation in experiment [2] is -3.6% (inactive). Moreover, the nuclei count in experiment [2] was determined as 107%; in experiment [3], 120%. Moreover, in experiment [4], the fluorescence slope was -0.42 (inactive). For the same compound, the NADPH fluorescence slope in experiment [5] is -3.8e-05 (inactive). In addition, in experiment [6], the slope is 0.00596 (inactive).
On to `CCN(CCCNC(=O)C1CCCN(S(=O)(=O)c2cnc[nH]2)C1)c1ccccc1` (stereo not drawn), for which the cell count in experiment [1] stood at 611. The inhibition in experiment [1] is 21.8% (inactive); in experiment [3] it was -91.6% (inactive); in experiment [7], 5.83% (inactive); in experiment [8], 7.07% (inactive). In experiment [2], the inhibition of aggregation was -4.7% (inactive). Also, the nuclei count was 100% in experiment [2] and 142% in experiment [3]. Moreover, the fluorescence slope in experiment [4] was -0.507 (inactive). The NADPH fluorescence slope in experiment [5] was -2.4e-05 (inactive). Further, in experiment [6], the slope was 0.00623 (inactive).
For the compound `CCOC(=O)c1cccc(NC(=O)CSc2nnc(C3CCCCC3)n2C)c1`, in experiment [1], the cell count is 291. Also, the inhibition is -10.5% (inactive) in experiment [1], 18% (inactive) in experiment [3], 12.9% (inactive) in experiment [7] and 17.5% (inactive) in experiment [8]. Moreover, the inhibition of aggregation in experiment [2] was 7.3% (inactive). Also, the nuclei count was determined as 117% in experiment [2] and 113% in experiment [3]. Also, the fluorescence slope in experiment [4] is -0.586 (inactive). Also, the NADPH fluorescence slope in experiment [5] is -3.6e-05 (inactive). Further, the slope in experiment [6] is 0.00599 (inactive).
For `O=C(Cn1ncc2c1-c1ccccc1OC2)Nc1ccc(Cl)cn1`, the cell count in experiment [1] was 462. In addition, the inhibition in experiment [1] is -2.9% (inactive); in experiment [3] it was -55% (inactive); in experiment [7], 9.19% (inactive); in experiment [8] it was 29.8% (inactive). In experiment [2], the inhibition of aggregation was -7.1% (inactive). Also, the nuclei count in experiment [2] worked out at 114%; in experiment [3], 116%. The fluorescence slope in experiment [4] was -0.573 (inactive). Moreover, in experiment [5], the NADPH fluorescence slope is -3.2e-05 (inactive). Further, the slope in experiment [6] was 0.00703 (inactive).
With `Fc1ccc(-c2nnc(CN3CCN(c4ncc(C(F)(F)F)cc4Cl)CC3)o2)cc1`, the cell count in experiment [1] was 405. Also, the inhibition in experiment [1] is -14.7% (inactive); in experiment [3], -9.8% (inactive); in experiment [7], 8.36% (inactive); in experiment [8] it was -7.66% (inactive). Also, the inhibition of aggregation in experiment [2] is 8.2% (inactive). Besides, the nuclei count in experiment [2] was 111%; in experiment [3], 124%. The fluorescence slope in experiment [4] is -0.435 (inactive). For the same compound, in experiment [5], the NADPH fluorescence slope was -8.4e-06 (inactive). Moreover, the slope in experiment [6] was 0.00518 (inactive).

For the origin of these results see PubChem BioAssay.
